HP1b chromo inh: HTS for Inhibitors of HP1-beta Chromodomain Interactions with Methylated Histone Tails. Chromobox protein homolog 1 (Homo sapiens), P83916. AlphaScreen HP1-beta / biotin-H3K9me3 peptide binding. Potency, µM (highest dose often 114 µM), inactives show at the top dose activity change, negative = inhibition, actives largely listed as inhibitors. hit rate 0.56% among 390,000. AID 540317, 2011; note: nearly all actives have a fitted effect of over 70% in size
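AlphaScreen: HP1-beta (50 nM) preformed 30 min with biotin-H3(1-18)K9me3 peptide (50 nM) in PBS pH 7.4, 0.01% Tween-20. Compound added for 30 min at RT, then streptavidin donor/nickel chelate acceptor beads (10 ug/mL) for 30 min.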
JMJD2A Tudor inh: qHTS Assay for Inhibitors of JMJD2A-Tudor Domain. Lysine-specific demethylase 4A (Homo sapiens), O75164. AlphaScreen JMJD2A-Tudor / H3K4me3 peptide binding. Potency, µM (highest dose often 114 µM), for inactives: at the top dose activity change, negative = inhibition, actives largely listed as inhibitors. hit rate 4.4% among 390,000; note: % is set by controls: 0 for no effect and ±100 for the full control effect; nearly all actives have a fitted effect of over 50% in size
Target sequence (O75164 whole entry, looked up, the tested form may be a part): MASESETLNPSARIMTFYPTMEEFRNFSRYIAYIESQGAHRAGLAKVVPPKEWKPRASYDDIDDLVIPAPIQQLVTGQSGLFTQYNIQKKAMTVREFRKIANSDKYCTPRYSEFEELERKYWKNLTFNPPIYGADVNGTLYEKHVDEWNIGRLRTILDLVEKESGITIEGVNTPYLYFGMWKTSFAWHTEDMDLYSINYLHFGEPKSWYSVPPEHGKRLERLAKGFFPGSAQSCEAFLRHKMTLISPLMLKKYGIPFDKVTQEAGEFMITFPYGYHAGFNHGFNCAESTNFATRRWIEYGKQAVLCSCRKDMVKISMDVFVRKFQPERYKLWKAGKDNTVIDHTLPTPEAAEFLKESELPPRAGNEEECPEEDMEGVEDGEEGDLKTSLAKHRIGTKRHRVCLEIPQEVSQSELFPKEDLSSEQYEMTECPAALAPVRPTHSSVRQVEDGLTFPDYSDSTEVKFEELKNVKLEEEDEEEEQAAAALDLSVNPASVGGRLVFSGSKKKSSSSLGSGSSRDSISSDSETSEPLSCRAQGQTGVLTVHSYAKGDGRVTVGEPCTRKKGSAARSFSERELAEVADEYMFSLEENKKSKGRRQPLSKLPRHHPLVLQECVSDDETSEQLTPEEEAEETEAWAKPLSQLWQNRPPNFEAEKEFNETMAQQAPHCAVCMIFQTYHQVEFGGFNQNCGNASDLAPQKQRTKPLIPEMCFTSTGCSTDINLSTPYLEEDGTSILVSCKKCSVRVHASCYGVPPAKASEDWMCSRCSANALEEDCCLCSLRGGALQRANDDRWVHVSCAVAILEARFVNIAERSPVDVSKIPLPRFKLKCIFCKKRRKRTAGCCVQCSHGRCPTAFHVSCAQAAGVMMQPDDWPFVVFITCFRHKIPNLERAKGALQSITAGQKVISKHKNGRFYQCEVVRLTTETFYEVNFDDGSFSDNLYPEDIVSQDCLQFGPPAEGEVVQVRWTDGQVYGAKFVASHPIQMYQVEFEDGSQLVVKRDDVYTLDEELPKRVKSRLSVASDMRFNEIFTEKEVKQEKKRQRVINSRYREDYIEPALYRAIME
PLK1 PBD inh: qHTS for Inhibitors of PLK1-PDB (polo-like kinase 1 - polo-box domain): Primary Screen; Serine/threonine-protein kinase PLK1 (Homo sapiens), P53350; Plk1 PBD binding of FITC phosphopeptide, fluorescence polarization; Potency, µM, without a hit: max response, negative = inhibition, usual class: inhibitors; hit rate 2.8% among 360,000; AID 720504, 2013; note: series mostly up to about 57 µM; % is set by controls: 0 for no effect and ±100 for the full control effect; nearly all actives have a fitted effect of over 65% in size
BAZ2B inh: qHTS Assay for Inhibitors of BAZ2B | Bromodomain adjacent to zinc finger domain protein 2B (Homo sapiens), Q9UIF8 | AlphaScreen BAZ2B-H3K14Ac peptide displacement | Potency, µM (doses to about 114 µM), for inactives: at the top dose activity change, negative = inhibition, most hits filed as inhibitors | hit rate 4.4% among 360,000 | AID 504333, 2011; note: % is set by controls: 0 for no effect and ±100 for the full control effect; nearly all actives have a fitted effect of over 60% in size
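Multi-concentration screen (max 110 uM) measuring displacement of acetylated histone H3 peptide from BAZ2B by AlphaScreen, using 50 nM protein, 50 nM peptide and 10 ug/mL streptavidin donor plus Ni-chelate acceptor beads.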
Sfp inh: qHTS Assay for Inhibitors of Bacillus subtilis Sfp phosphopantetheinyl transferase (PPTase); hit rate 3.5% among 310,000; Potency, µM, without a hit: largest response in the series, negative = inhibition, most hits filed as inhibitors; Biochemical Sfp PPTase activity, qHTS; AID 1490, 2009; 4'-phosphopantetheinyl transferase ffp (Bacillus subtilis), Q9F4F7;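 note: the enzyme is Sfp with the accession as filed and its product quenches rhodamine fluorescence; 0% = enzyme reaction without inhibitor and -100% = no enzyme wells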
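Sfp 15 nM + cpd, 15 min RT; start w/ rhodamine-CoA 5 uM, BHQ-2-YbbR 12.5 uM (final); 50 mM Hepes pH 7.6, 10 mM MgCl2, 0.01% NP-40, 0.01% BSA; read 525/598 nm at 0 and 30 min.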
G9a block: qHTS Assay for Inhibitors of Histone Lysine Methyltransferase G9a; Histone-lysine N-methyltransferase EHMT2 (Homo sapiens), Q96KQ7; G9a H3K9 monomethylation, AlphaScreen, 2 h; Potency, µM (highest dose often 102 µM), for inactives: at the highest dose activity, negative = inhibition, actives largely listed as inhibitors; hit rate 8.8% among 350,000; AID 504332, 2011; note: % is set by controls: 0 for no effect and ±100 for the full control effect; nearly all actives have a fitted effect of over 75% in size
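Readings reflect AlphaScreen signal from monomethyl-H3K9 antibody detection. HMT at 20 nM; substrate b-H3K9 500 nM; cofactor SAM 20 uM; 2 h RT reaction; compounds tested as titrations in qHTS with 15 min preincubation.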
Numbers without * were called inactive; u = inconclusive; x = no result shown; [ ] = another dose, or the depositor's remark. Compounds with a hit are over-represented: about 12% of the library has one in this group of screens. Calls come from the whole dose curve; as a rule, active = well fitted curve in the direction sought with a large enough effect; inconclusive = small, poorly fitted or top-dose-only effect, or another doubt; inactive = no such curve, though single readings can be large; an effect the other way counts as inactive or inconclusive. Potency is the fitted concentration of half-maximal effect.

SMILES	HP1b chromo inh	JMJD2A Tudor inh	PLK1 PBD inh	BAZ2B inh	Sfp inh	G9a block
O=C(O)CN1C(=O)/C(=C/c2ccsc2)SC1=S	22.9%	-11.7%	-3.6%	79.4µM*	u	31.6µM*
Cc1ccccc1-n1c(C)cc(/C=N/NC(=O)c2ccncc2)c1C	21.1%	-31.4%	-1.9%	u	-18.4%	2.9%[2.33 µM]
CCOc1cc(-c2nc(-c3ccc(-c4ccc(OC)cc4)nc3OC)no2)cc(OCC)c1OCC	35.1%	7.9%	x	1.3%	x	5.5%[59 µM]
Cn1c(N)c(C(=O)COC(=O)c2cc(C(F)(F)F)nc3ccccc23)c(=O)n(Cc2ccccc2)c1=O	19.7%	-28.9%	-9.1%	-26.1%	20.7%	u
C=CCOC(=O)NC(c1ccc(F)c(F)c1)C(C(C)=O)C(=O)OC (centres undefined)	x	x	x	x	-27.1%	x
CCOC(=O)Cn1c(=O)n(CC2CCCO2)c2nc(-c3c(F)cccc3Cl)nc(C(N)=O)c21 (centres undefined)	25.7%[57 µM]	-13.1%	x	-1.6%	x	12.6%[59 µM]
O=C(O)CCCCCN1C(=O)C(O)=C(C(=O)/C=C/c2ccccc2)C1c1ccccc1[N+](=O)[O-] (centres undefined)	14.3%	u	33.6µM*	-17.1%	u	-6.4%[0.501 µM]
COc1ccccc1-c1cc(C(=O)Nc2sc3c(c2C#N)CCCC3)no1	u	-8.9%	x	-10.5%	x	3.16µM*
COCCCNC(=O)C1CCN(Cc2cc3ccccc3n2Cc2cccc(C)c2)CC1	2.4%	-32.3%	x	u	x	0.0%[59 µM]
Brc1cccc(-c2nnc(CN3CCN(c4ccccn4)CC3)o2)c1	34.9%	-6.2%	x	-0.1%	x	6.3%[59 µM]
COCCCNC(=O)C1=CCN(S(=O)(=O)c2ccc(C)cc2)CC1	48.2%	-3.8%	-2.3%	-12.4%[57.1 µM]	8.5%	35.5µM*
Cc1ccccc1NC(=S)c1ccc2ccccc2n1	36.5%	-13.7%	2.67µM*	10µM*	28.2µM*	11.2µM*
CCSc1oc(-c2ccco2)nc1S(=O)(=O)c1ccc(C)cc1	28.9%	-12.6%	-20.2%	-30.7%	-11.0%	25.1µM*
CCOC(=O)c1c(C)[nH]c(C)c1S(=O)(=O)N1CCCC(C(=O)N2CCN(c3cccc(C)c3C)CC2)C1 (centres undefined)	-13.5%	u	x	u	x	-16.1%[59 µM]
CSCCC(C(=O)NC1CCCC1)n1c(-c2ccncc2)nc2ccccc21 (centres undefined)	x	x	-14.1%	x	x	x
CC(C)CN(C(=O)COC(=O)c1cccn1C)c1c(N)n(Cc2ccccc2)c(=O)[nH]c1=O	16.3%	-10.3%	-8.5%	-25.4%	15.3%	34.2%
COC(=O)C1=C(O)/C(=C\c2cc(C)n(-c3ccccc3C)c2C)N=C1C	2.8%	-29.3%	-8.3%	79.4µM*	44.7µM*	20µM*
O=C(Nc1ccc2nc(-c3ccco3)c(-c3ccco3)nc2c1)N1CCCCCC1	15.8µM*	12.6µM*	23.8µM*	11.2µM*	14.1µM*	5.01µM*
Cc1cccc(C2(c3cccc(C)c3)CC2C(=O)NCC2CCCO2)c1 (centres undefined)	13.2%	79.4µM*	26.7µM*	0.0%	17.8%	17.0%
Cc1c(/C=N/NC(=O)COc2ccccc2[N+](=O)[O-])c2ccccc2n1C	10.3%	-19.9%	-8.1%	-35.0%	-13.3%	9.0%[59 µM]
CCOc1ccc(NC(=O)CC2C(=O)N(c3cccc(C)c3)C(=O)N2Cc2ccco2)cc1 (centres undefined)	48.3%	-19.0%	x	-29.0%	x	u
Cc1cc(=O)[nH]c(SCC(=O)N2CCCC2)n1	21.0%	u	-6.8%	x	x	x
Oc1ccc(C(O)CNCCCCCCNCC(O)c2ccc(O)c(O)c2)cc1O (centres undefined)	x	x	x	x	u	-40.5%[12.7 µM]
CCN1CCN(CCCOc2ccccc2-c2ccccc2)CC1	-5.0%	22.4µM*	-12.7%	28.2µM*	u	x
CCN(CC)CCN1C(=O)C(O)=C(C(C)=O)C1c1ccc(OC)c(OC)c1 (centres undefined)	50.4%	8.7%	-0.5%	-0.4%	-7.9%	u
SMILES	HP1b chromo inh	JMJD2A Tudor inh	PLK1 PBD inh	BAZ2B inh	Sfp inh	G9a block
Cc1oc2ccc(O)c(CN3CCN(Cc4ccccc4)CC3)c2c1C(=O)Nc1ccccc1	-22.7%	u	x	-22.9%	x	u
Nc1cc(=O)[nH]c(=O)n1Cc1ccccc1	31.7%	-20.7%	-10.3%	-3.6%	11.4%	12.0%
COC(=O)C[C@@H]1C=C[C@H](NS(=O)(=O)c2cccc(F)c2)[C@@H](CO)O1	x	x	4.1%	x	x	x
COC(=O)[C@@]12CCCN1[C@H](c1ccc(-c3ccccc3)cc1)[C@H]1C(=O)N(C)C(=O)[C@H]12	7.5%	79.4µM*	-13.3%	-13.3%	x	14.9%[2.33 µM]
COc1ccccc1-c1sc2cc3c(cc2c1-c1ccc(OCCN2CCOCC2)cc1)OCO3	-24.4%	50.1µM*	-2.5%	x	x	x
CC(=O)Nc1ccc(S(=O)(=O)Nc2nnc(C3CCCCC3)s2)cc1	-7.3%	-9.3%	23.8µM*	7.3%	2.9%	u
CCOc1ccc(-c2cc(C(=O)NCCc3ccc(C)cc3)c3ccccc3n2)cc1	22.3%	-17.4%	x	1.9%	x	2.6%[59 µM]
CN(C)/N=C/c1ccc(P(c2ccc(/C=N/N(C)C)o2)c2ccc(/C=N/N(C)C)o2)o1	u	17.8µM*	-2.1%	22.4µM*	8.7%	35.5µM*
COc1ccc(Br)cc1/C=c1\sc2nc(-c3ccco3)nn2c1=O	-25.0%	44.7µM*	u	15.8µM*	u	u
c1ccc2c(-c3ccc(OCCN4CCCCC4)cc3)c(-c3ccsc3)sc2c1	-7.1%	39.8µM*	2.2%	x	x	x
O=C(Nc1nnc(CCN2CCCCC2)s1)c1ccccc1	28.3%	0.7%	5.3%	-27.3%	-3.7%	-5.3%[59 µM]
COc1ccc(C(C)=O)cc1CSc1nnc(Nc2ccc(C)cc2C)s1	-9.0%	u	-13.1%	-19.6%	7.4%	35.5µM*
O=C(Nc1ccc(N2CCOCC2)cc1)Nc1cnsn1	21.6%	-17.1%	u	-10.6%	28.2µM*	u
Brc1ccc(OCc2nnnn2-c2ccccc2)cc1	114.6%	20.8%	-22.1%	6.5%	-15.1%	51.1%[59 µM]
CC(=O)C1=CCC(c2ccccc2)N(S(C)(=O)=O)C1 (centres undefined)	x	x	-10.1%	x	x	x
COc1ccc(OC(C)c2nc3ccccc3[nH]2)cc1 (centres undefined)	34.2%	-20.9%	x	-24.2%	x	-43.9%[59 µM]
COc1ccc(C2C(C(C)=O)=C(O)C(=O)N2CCN(C)C)cc1OC (centres undefined)	x	x	x	-11.1%	13.5%	50.1µM*
CCCCc1nc2sc3c(c2c(=O)[nH]1)CC(C)(C)OC3	69.3%	-7.4%	2.1%	x	x	x
